A selection: hits, their analogues and other compounds. The true share with any hit is near 28%.
Mac1 fbg inh: blocks human CD11b/CD18 adhesion to fibrinogen; hit rate 0.54% among 93,000; inhibition, % at 10 µM; P05107+P11215; K562 CD11b/CD18 adhesion to fibrinogen, ATPlite luminescence; Mn2+ added to activate the integrin;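 active = primary inhibition of 50% or more at 10 µM, then 40% or more on retest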
CYP2C9 inh: blocks human cytochrome P450 2C9 | P11712 | hit rate 20% among 96,000 | inhibition, % at 5 µM | CYP2C9 Supersomes, luciferin-H conversion, luminescence;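 active = blocking of liver enzyme CYP2C9 beyond about 50% at 5 µM, limit read from the data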
Target sequence (P11712 whole entry, looked up): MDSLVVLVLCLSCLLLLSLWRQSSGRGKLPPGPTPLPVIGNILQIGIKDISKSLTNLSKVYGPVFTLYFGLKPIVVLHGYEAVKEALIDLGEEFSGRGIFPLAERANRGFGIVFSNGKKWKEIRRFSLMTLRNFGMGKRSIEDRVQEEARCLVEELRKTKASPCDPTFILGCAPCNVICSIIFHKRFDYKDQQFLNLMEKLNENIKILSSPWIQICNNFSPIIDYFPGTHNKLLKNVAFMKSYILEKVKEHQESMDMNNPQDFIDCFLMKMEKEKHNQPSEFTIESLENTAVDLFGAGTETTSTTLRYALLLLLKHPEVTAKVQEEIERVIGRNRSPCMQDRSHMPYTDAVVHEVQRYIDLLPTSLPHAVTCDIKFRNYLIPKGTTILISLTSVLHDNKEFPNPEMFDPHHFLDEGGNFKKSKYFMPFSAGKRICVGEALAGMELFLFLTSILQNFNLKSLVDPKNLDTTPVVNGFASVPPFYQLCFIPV
CYP2C19 act: increases human CYP2C19 enzyme activity | recombinant CYP2C19, luciferin-H EGE luminescence; hits give high values; 0 = fully inhibited enzyme, 1 = untreated enzyme | activation factor at 5 µM | 96,000 tested, under 10 active;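 active = activation factor of at least 2 at 5 µM in the primary screen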;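 note: 0 = wells with 2.5 mM tranylcypromine and 1 = vehicle-only wells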
CD11b adhes enh: enhancers of human CD11b/CD18 binding to fibrinogen. hit rate 0.07% among 93,000. activation, % at 10 µM. K562 CD11b/CD18 adhesion to fibrinogen, ATPlite luminescence;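 active = 10 µM primary screen giving 50% or more activity, confirmed by 40% or more on retest at that dose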
CYP2C9 activ: increases human cytochrome P450 2C9 activity; AID 1024; P11712; hit rate 1.4% among 96,000; activation factor at 5 µM; recombinant CYP2C9, luciferin-H conversion, luminescence; hits give high values; factor 1 = untreated enzyme, 0 = blocked;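 active = activation factor of 2 or more for CYP2C9 at a 5 µM dose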;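 note: 0 = sulfaphenazole-blocked wells and 1 = vehicle-only wells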
CYP2C19 inh: human CYP2C19 inhibition. CYP2C19 Supersomes, luciferin-H EGE luminescence, 30 min. inhibition, % at 5 µM. AID 778. P33261. hit rate 21% among 96,000;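 active = CYP2C19 inhibition above a set limit at 5 µM in the primary screen, cut at about 50% in these data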;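 note: plate controls were negative control wells for no effect and 2.5 mM tranylcypromine positive control for full effect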
Numbers without * were called inactive; . = no result given.

SMILES	Mac1 fbg inh	CYP2C9 inh	CYP2C19 act	CD11b adhes enh	CYP2C9 activ	CYP2C19 inh
CCOC(=O)C1CCCN(CC(=O)NC2=Nc3ccccc3N=C(C)C2c2ccccc2)C1 (stereo not given)	11	91*	0.1	1	0.1	90*
COc1ccccc1N(CC(N)=O)S(=O)(=O)c1ccc(C)cc1	-16	44	0.7	0	0.6	28
O=C(Nc1ccon1)c1cc2c(s1)CCCCCC2	-3	69*	0.5	0	0.3	55*
O=c1cc(O)nc(SCc2ccccc2)n1-c1ccccc1	-3	-12	1	3	1.1	4
O=C(CSc1ncc(-c2ccc(F)cc2)[nH]1)Nc1cccc(O)c1	-20	10	0.5	-2	0.9	51*
Cc1nnc(SCC(=O)N2CCC(c3noc4ccc(F)cc34)CC2)s1	2	37	1	2	0.6	-2
O=c1oc(/C=C/c2ccco2)nc2sc3c(c12)CCC3	.	3	1	.	1	-1
CCOc1nnnc2c1sc1nc(N3CCOCC3)c3c(c12)CCCC3	-1	98*	0.1	2	0	94*
O=C1CC(N2CCCc3ccccc32)C(=O)N1c1ccccc1 (stereo not given)	-7	-1	0.8	-4	1	16
O=C(Nc1ccc2nn(-c3ccccc3)nc2c1)c1ccc(Br)o1	-34	16	0.9	19	0.8	14
Cc1cccc(N2CCN(C(=O)CCNC(=O)Cn3ccc4ccccc4c3=O)CC2)c1C	3	0	1	0	1	-2
CCOC(=O)CNC(=O)CSc1nc2cccnc2n1C	0	-5	0.7	-1	1.1	32
Cc1cc(C)nc(N/N=C/c2ccccc2OCc2ccc(Cl)cc2)n1	8	.	.	-5	.	.
CC(C)CCNC(=O)NC(=O)CSc1nnc(COc2ccccc2Cl)o1	-19	53*	0.5	12	0.5	50
C=CCn1c2ccccc2c2nnc(SCC(=O)Nc3cc(C)on3)nc21	-27	55*	0.7	-3	0.4	28
Cc1ccc(C2CC(c3ccc(C)cc3)n3nc(N)nc3N2)cc1 (stereo not given)	-6	42	0.5	3	0.6	47
Cc1ccc(S(=O)(=O)n2nc(-c3cccnc3)nc2N)cc1	0	5	0.9	-4	1	7
COc1ccc(S(=O)(=O)N(CC(=O)Nc2cccnc2)c2ccccc2OC)cc1	-5	94*	0.5	-1	0.1	54*
COCCOC(=O)c1c(C)n(C)c2ccc(OC(=O)C3CC3)cc12	6	30	0.8	-2	0.7	25
CC(C)CC(=O)Nc1ccccc1Oc1ccccc1	-1	3	0.8	-1	1	25
FC(F)(F)c1cccc(N2CCN(CC3CC=CCC3)CC2)c1 (stereo not given)	-3	-12	0.2	-1	1.1	80*
COC(=O)/C(=N/Nc1ccccc1Cl)Sc1nnc(C(O)c2ccccc2)n1-c1ccccc1 (stereo not given)	26	.	.	-1	.	.
OC(COc1ccc(Cl)c2ccccc12)CN1CCN(c2ccccn2)CC1 (stereo not given)	-2	59*	0.1	4	0.4	92*
CCOC(=O)c1cnn(-c2nc3c(C)cccc3s2)c1C	-1	-8	1.1	-3	1.1	-14
CC(=O)c1cccc(NC(=O)C2CCCN(S(=O)(=O)c3ccc(F)cc3)C2)c1 (stereo not given)	-8	76*	0.1	1	0.2	87*
SMILES	Mac1 fbg inh	CYP2C9 inh	CYP2C19 act	CD11b adhes enh	CYP2C9 activ	CYP2C19 inh
CCOC(=O)NNC1CC(=O)N(c2ccc(OC)cc2)C1=O (stereo not given)	11	6	1	3	0.9	-3
CC(C)CCNC(=O)Cn1cc2c(n1)CCCCC2	2	49	0.9	-1	0.5	6
CCOC(=O)c1cnc2nc(NCc3ccc(OCc4ccccc4)cc3)[nH]n2c1=O	-7	87*	0.8	-1	0.1	19
O=C(NCc1ccc(N2CCCC2=O)cc1)Nc1ccccc1	-26	34	0.8	5	0.7	21
COc1ccc2[nH]c(C)c(CCN(Cc3cccs3)C(=S)Nc3ccc(F)cc3)c2c1	11	87*	0.5	-6	0.1	45
Cc1cccc(C)c1N1CCN(c2ccc3nnc(C(F)(F)F)n3n2)CC1	48	89*	0.4	4	0.1	64*
Cn1c(=O)c2cc(NC(=O)c3ccccc3Cl)c(=O)oc2n(C)c1=O	-8	18	1	0	0.8	-1
Cn1c(=O)oc2cc(S(=O)(=O)NCCC(=O)NC3CCCC3)ccc21	40	-5	0.9	0	1.1	10
COc1ccc(OC)c(C2C(C(N)=O)=C(C)Nc3nc(CCCO)nn32)c1 (stereo not given)	-7	1	1.1	-1	1	-5
CSc1nccc(-c2nn(-c3ccc(C)cc3)ccc2=O)n1	-24	37	0.7	-1	0.6	32
C=C(C)C(=O)Nc1ccc(OC(F)(F)C(F)F)c(NC(=O)C(=C)C)c1	1	-1	1.1	0	1	-7
O=C(COC(=O)c1ccc[nH]c1=O)NC1CCCC1	-15	1	1	-1	1	2
COc1cccc(NC(=O)CSc2nnc(-c3cc(C)n(-c4ccccc4)c3C)o2)c1	.	78*	0.5	.	0.2	50
Cc1ccc(S(=O)(=O)NC(CC(C)C)C(=O)NCc2ccco2)cc1 (stereo not given)	-6	56*	0.5	-2	0.4	54*
O=C(Nc1cccnc1)c1ccc2snnc2c1	.	-9	0.9	.	1.1	8
Cc1ccc(S(=O)(=O)NC(c2ccccc2)C(C)C(=O)n2nc(C)cc2C)cc1 (stereo not given)	-38	50	0	0	0.5	100*
O=C(O)CCCCCN1C(=O)CSC1=S	-8	17	0.9	-4	0.8	6
CCOC(=O)c1c(N2C(=O)Nc3cc(Cl)c(Cl)cc3N2O)sc2c1CCCCC2	.	70*	0.8	.	0.3	17
Cc1ccc(S(=O)(=O)CC(=O)Nc2nc(-c3ccccc3)cs2)cc1	23	97*	0.2	4	0	85*
O=C(CSc1nnc2scc(-c3ccccc3)n12)NCC1CCCO1 (stereo not given)	-10	-10	0.9	0	1.1	15
C=CCn1c(SCC(=O)N2CCN(C(=O)c3ccco3)CC2)nc2sc(CC)cc2c1=O	-10	99*	0.1	-6	0	90*
CC(=O)Nc1ccc(C(=O)OCc2ccc(Cl)cc2)cc1	-9	75*	0.4	1	0.2	63*
CC(C)c1ccc(S(=O)(=O)/N=C2/C=C(Sc3ncn[nH]3)C(=O)c3ccccc32)cc1	102*	.	.	-4	.	.
Cc1cc2ccccc2c(=O)n1CC(=O)NCC(=O)N(C)C1CCCCC1	1	-7	0.9	-2	1.1	7
Cn1nc(-c2ccc(N3CCOCC3)c(NS(=O)(=O)c3ccc(Cl)cc3)c2)c2ccccc2c1=O	.	84*	0.1	.	0.2	86*
CN(C)c1nc(-c2ccccc2)c2cnn(Cc3ccccc3)c2n1	7	35	0.3	4	0.7	67*
CC(=O)c1ccc(NC(=O)c2ccn[nH]2)cc1	-9	69*	0.6	1	0.3	43
CC1CCCC(NC(=O)c2ccc3c(c2)N(Cc2ccccc2)C(=O)CS3=O)C1C (stereo not given)	-5	76*	0.6	4	0.2	42
